# PubChem BioAssay (NCI)
# The panel holds about 83,000 compounds, 20% with a hit somewhere; the sample as a whole holds those more often.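 Treatment: one concentration, 48 hours, 96-well format. Scoring: percent growth, with anything below 10 considered active.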 Values without a mark were called inactive. Activity calls are given as the source filed them.
# Tested on: MDA-MB-468 breast
# Test: NCI-60 one-dose screen, 48 h (100 = growth as untreated, 0 = no growth, -100 = all killed)
# Settings: 10 µM unless noted
row,Structure (SMILES),growth
1,N#Cc1ccc(Oc2ccc3ccc(=O)oc3c2)cc1,93.4%
2,CC1(C)CC(=O)C2=C(C1)OC1=C(C(=O)CC(C)(C)C1)C2c1ccc(OCc2cn(-c3ccc(F)cc3F)nn2)cc1,103%
3,CNC(=O)c1cc(N2CCc3cc(NC(=O)Nc4ccc(N5CCOCC5)c(C(F)(F)F)c4)ccc32)ccn1,49.6%
4,CC1=C([Se]CC(OC(=O)[C@@H](CO)NC(=O)OC(C)(C)C)C(=O)NC(C)(C)C)C(=O)c2ccccc2C1=O (some centres undefined),-74.2% (active)
5,CCN1C(=O)N(CC)C2C1NN=c1s/c(=C3\C(=O)N(CCc4ccccc4)c4ccccc43)c(=O)n12 (centres undefined),-11.3% (active)
6,CC(=O)c1ccc2c(c1)CCN2,104%
7,COc1cc(NC(=O)c2cc3ccccc3nc2Nc2ccc(F)cc2)cc(OC)c1OC,-0.996% (active)
8,Nc1ncnc2c1c(-c1ccc(Oc3ccccc3)cc1)nn2C[C@H]1SSC[C@@H]1O,-26.7% (active)
9,CC1CCCN(CCCCOc2ccc(-c3ccc(C#N)cc3)cc2)C1 (centres undefined),87.6%
10,CC(C)(C)c1ccc(S(=O)(=O)Oc2ccc3c4c(c(=O)oc3c2)CCCCC4)cc1,23.9%
11,ClC(Cl)c1nc(-c2ccccc2)nc2cc(-c3ccccc3)nn12,33.8%
12,Clc1ccc2c(NCCCn3ccnc3)c3oc4ccccc4c3nc2c1,39.7%
13,O=C(Cc1ccccc1)C(F)(F)F,111%
14,CC(=O)Nc1ccc(NC(=O)Nc2cccc(-c3nc(-c4ccc(NC(=O)c5cccs5)cc4Cl)no3)c2)cc1C(F)(F)F,-77.7% (active)
